Consider 108 molecules from PubChem BioAssay AID1466 (National Center for Advancing Translational Sciences (NCATS), 2008).

Among all 200,000 compounds or so, about 10 (0.005%) were called active. Not shown: some 8% with an inconclusive outcome. The list is a sample of the results. A number with no mark means an inactive call. Calls come from the whole dose curve; as a rule, active = well fitted inhibition curve with a large enough effect; inconclusive = small, poorly fitted or top-dose-only effect, or effect the other way, or another doubt; inactive = no such curve, though single readings can be large or run the other way.

This assay deals with Lysosomal alpha-glucosidase (Homo sapiens) (UniProt P10253). Description: qHTS Assay for Inhibitors of Human alpha-Glucosidase as a Potential Chaperone Treatment of Pompe Disease.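 Note: plate controls were uninhibited enzyme wells for no effect and no-enzyme background for full effect.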 The settings on record: purified human GAA, 4-MU-alpha-glucoside fluorescence; series mostly up to 76.9 µM. From the text: NIH Chemical Genomics Center [NCGC] NIH Molecular Libraries Probe Production centers Network [MLPCN] MLPCN Grant: 1R03MH084841-01 Assay Submitter (PI): Wei Zheng NCGC Assay Overview: Alpha-glucosidase is responsible for hydrolysis of terminal, non-reducing 1,4-linked alpha-D-glucose residues with release of alpha-D-glucose. It is a lysosomal hydrolase that is required for the degradation of a small percentage (1-3%) of cellular glycogen in human. Deficiency of this enzyme results in glycogen-storage disease type II (GSDII), also referred to as Pompe disease, an autosomal recessive disorder. Structurally normal glycogen is accumulated in lysosomes and cytoplasm in affected patients, primarily in muscle tissues. Excessive glycogen storage within lysosomes may interrupt normal functioning of other organelles and leads to cellular injury. In turn, this leads to enlargement and dysfunction of the entire organ involved (eg, cardiomyopathy and muscle weakness). It has reported that the improper folding and trafficking of alpha-glucosidase resulting from the genetic mutations may account for a significant number of Pompe patients. […] We optimized this alpha-glucosidase assay in 1536-well plate format for identifying the novel small molecule inhibitors with the structures other than the sugar analogs in order to develop the new pharmacological chaperones.
NCGC Assay Protocol Summary: This is a fluorogenic enzyme assay with 4-methylumbelliferyl-alpha-D-[…] as the substrate and human alpha-glucosidase as the enzyme preparation. Upon the hydrolysis of this fluorogenic substrate, the resulting product, 1. 4-methyllumbelliferone, can be excited at 365 nm and emits at 440 nm which can be detected by a standard fluorescence plate reader. Data were normalized to the controls for basal activity (without enzyme) and 100% activity (with enzyme). In the AC50 values were determined from concentration-response data modeled with the standard Hill equation. Assay buffer: 50 mM citric acid (titrated with potassium phosphate to pH 5.0), 0.005% Tween-20, pH 5.0. (pH 5.0 is an optimal condition for this enzyme assay) 1536-well assay protocol for the human alpha-glucosidase: (1) Add 2 ul/well of enzyme (4 nM final) (2) Add 23 nL compounds in DMSO solution. The final titration was 0.7 nM to 77 uM. (3) Add 1 ul of substrate (400 uM final) (4) Incubate at room temperature for 20 min. (5) Add 2 ul stop solution (1M NaOH and 1M Glycine mixture, pH 10) (6) Detect the assay plate in a ViewLux plate reader (PerkinElmer) with Ex=365 nm and Em=440nm. Keywords: Alpha-glucosidase, Pompe Disease, pharmacological chaperone, chaperone therapy, high throughput screening, alpha-glucosidase inhibitor, MLSMR, MLSCN, NIH Roadmap, qHTS and NCGC
`CN1CCc2nc(SC(C(=O)O)c3ccccc3)c(C#N)c(-c3cccs3)c2C1` (stereo not drawn): the activity change, negative = inhibition result is “inactive”.
`COc1ccccc1NC(=S)N1CCN(C(c2ccccc2)c2ccccc2)CC1`: the activity change, negative = inhibition entry was “inactive”.
With `S=C(NNC(=S)NC1CC2CCC1C2)NC1CC2C=CC1C2` (stereo not drawn) the entry was “inactive”.
With `COc1ccccc1NC(=S)N1CCC(NC(=O)C23CC4CC(CC(C4)C2)C3)CC1` the entry was “inactive”; with `COc1ccc2[nH]c(C(=O)Nc3ccccc3Cl)cc2c1`, “inactive”.
Under `COc1ccc(Br)c2c1C(=O)CC2` stands “inactive”; under `c1ccc(-n2nnnc2-c2cccnc2)cc1`, “inactive”.
Regarding `CCCSc1ncccc1C(=O)O`, the activity change, negative = inhibition result is “inactive”.
With `Cn1c(SCC(=O)c2ccc(F)cc2)nnc1-c1ccccn1` the entry was “inactive”.
With `COc1ccc(Cl)cc1NC(=O)C(C)N1CCc2ccccc21` (stereo not drawn) the entry was “inactive”; with `CSc1ccc(CNCCN2CCOCC2)cc1`, “inactive”; with `Cc1ccccc1NC(=O)Nc1ccccc1N1CCCCC1`, “inactive”.
Under `Clc1ccc(CSc2nnc3c(n2)[nH]c2ccccc23)cc1` stands “inactive”; under `O=C(COc1ccc(S(=O)(=O)N2CCCCC2)cc1)NCc1ccccn1`, “inactive”.
For `O=C(NNS(=O)(=O)c1ccccc1C(F)(F)F)c1cc2ncc(C(F)(F)F)cc2s1`, the activity change, negative = inhibition result was “inactive”.
With `CCOC(=O)C1CCN(C(=O)C2(NC(=O)Nc3cccc(F)c3)CCCCC2)CC1` the entry was “inactive”; with `Cc1ccccc1-c1nc(C#N)c(NCc2ccco2)o1`, “inactive”.
Under `Cc1cccc(C(=O)N2CCC(c3nc4ccccc4s3)CC2)c1` stands “inactive”.
Turning to `COc1ccc(CN2CCN(Cc3cn(C)nc3-c3ccccc3)CC2CCO)c(C)c1C` (stereo not drawn), the activity change, negative = inhibition result is “inactive”.
Under `Cc1noc(C)c1/C=N/Nc1ccc2ccccc2n1` stands “inactive”; under `COc1cc(CNCCN(C)C)ccc1OCc1c(F)cccc1Cl`, “inactive”; under `Cc1ccc(C(=O)NC(=S)Nc2ccc(N3CCOCC3)cc2)cc1`, “inactive”.
With `O=C(CN1CCN(C/C=C/c2ccccc2)CC1)Nc1ccc(F)cc1F` the entry was “inactive”; with `COC(=O)c1cn(C(=O)c2ccc(Cl)cc2)c2ccccc12`, “inactive”.
With `O=C1/C(=C/c2cccs2)CCC1C1CCCC1` (stereo not drawn) the entry was “inactive”.
As for `O=C(CCl)N(Cc1cccc([N+](=O)[O-])c1)c1cccc(Cl)c1`, the activity change, negative = inhibition result was “inactive”.
With `Cc1cc(OC(=O)c2ccccc2)c([N+](=O)[O-])c(=O)[nH]1` the entry was “inactive”.
Under `CC(O)CNCCOc1cccc(Oc2ccccc2)c1` (stereo not drawn) stands “inactive”.
Under `O=C(CSc1ncn[nH]1)Nc1nc(-c2cccc([N+](=O)[O-])c2)cs1` stands “inactive”; under `Nc1ccc(C(=O)OCC(=O)NC2CCS(=O)(=O)C2)cc1[N+](=O)[O-]` (stereo not drawn), “inactive”; under `COc1cccc(OCCCN2CCCCCC2)c1`, “inactive”.
Turning to `Cc1ccc(Cl)cc1NC(=O)COC(=O)CC(C)(C)C`, the activity change, negative = inhibition entry was “inactive”.
For the molecule `CCC1(C)Cc2c(sc3nc(SC)[nH]c(=O)c23)CO1` (stereo not drawn), the activity change, negative = inhibition was 0.866% [at 15.4 µM].
In the case of `CC1CCN(S(=O)(=O)c2ccc3ncn(CC(=O)N(C)C4CCCCC4)c(=O)c3c2)CC1`, the activity change, negative = inhibition result is “inactive”.
With `Cc1nn(-c2ccccc2)c(=O)c2noc(C)c12`, the activity change, negative = inhibition is -3.66% [at 15.4 µM].
With `Cc1ccc(NNC(=O)c2c(F)cccc2Cl)cc1Cl` the figure was 1.45% [at 15.4 µM]; with `Cc1c(C(=O)N(Cc2ccccc2)Cc2cccnc2)cnn1-c1ccc(F)cc1`, “inactive”.
Under `CCOC(=O)C(=CNNc1ccsc1C(=O)OC)C(=O)OCC` stands “inactive”; under `Cc1ccc(-c2csc(-c3cc(C)on3)n2)cc1`, “inactive”.
Under `CC(=O)Nc1ccc(S(=O)(=O)Nc2nccc(/C=C/c3ccccc3F)n2)cc1` stands “inactive”; under `CCN1CCN(C(C(=O)NC2CCCC2)c2cc3c(cc2[N+](=O)[O-])OCO3)CC1` (stereo not drawn), “inactive”.
On to `Cc1ccc(C2CCN(C(=S)Nc3cccc(Cl)c3)C2)cc1` (stereo not drawn), for which the activity change, negative = inhibition entry was “inactive”.
With `COc1cccc(-c2ccc(SCC(=O)N3CCN(c4ccccc4)CC3)nn2)c1` the entry was “inactive”.
On to `COc1ccccc1-c1c(C#N)c(N)nc2c1CCC2`, for which the activity change, negative = inhibition was 6.93% [at 15.4 µM].
As to `Cc1noc(C)c1-c1nc(CSc2ccc(Cl)cc2)no1`, the activity change, negative = inhibition entry was “inactive”.
With `C/C(=N/NC(=O)c1ccn(C)n1)c1ccncc1` the entry was “inactive”.
Under `O=C(COC(=O)c1ccccn1)Nc1cccc2ccccc12` stands “inactive”; under `CC(C)CCN1CCN(Cc2ccc(C(F)(F)F)cc2)CC1CCO` (stereo not drawn), “inactive”; under `O=C(NC(Cc1c[nH]c2ccccc12)C(=O)O)/C(=C/c1ccco1)NC(=O)c1ccccc1` (stereo not drawn), “inactive”.
Under `COc1ccccc1-n1c(=S)[nH]c2c(sc(=S)n2-c2ccc(C)cc2C)c1=O` stands “inactive”; under `COc1ccc(C)cc1NC(=O)NCc1ccccn1`, “inactive”; under `Cn1c(CC2Sc3ccccc3NC2=O)nnc1SCC(=O)c1ccc(Cl)cc1` (stereo not drawn), “inactive”.
Regarding `N#Cc1ccc(Oc2ccc(C(F)(F)F)cc2NC(=O)c2ccc(F)cc2)cc1`, the activity change, negative = inhibition result is “inactive”.
Under `O=C(CSc1ccc([N+](=O)[O-])cn1)Nc1ccc(N2CCOCC2)c(Cl)c1` stands “inactive”; under `C/C(=N/O)c1ccc(N2C(=O)C3C4C=CC(C3C2=O)C2C3C(=O)N(c5ccc(/C(C)=N/O)cc5)C(=O)C3C42)cc1` (stereo not drawn), “inactive”.
With `CC(=O)c1ccc(N=C2SCCCN2C(=O)C2CCCCC2)cc1` the entry was “inactive”.
With `O=C(NNC(=S)NC(=O)c1cn(-c2ccccc2)nc1-c1ccccc1)c1ccncc1` the entry was “inactive”.
For the molecule `COc1ccc(C)cc1NC(=S)Nc1ccccc1SC`, the activity change, negative = inhibition entry is “inactive”.
With `Cc1ccc(S(=O)(=O)NC(=O)N2CCCN(Cc3ccc(F)cc3)CC2)cc1` the entry was “inactive”.
In the case of `Cc1ccc(/C=N/NC(=O)CN2CCN(Cc3ccccc3)CC2)s1`, the activity change, negative = inhibition was -2.78% [at 15.4 µM].
Under `CCS(=O)(=O)c1ccc(O)c(NC(=O)COc2ccc(Cl)cc2)c1` stands “inactive”; under `CCc1nc2ccccc2c(C(=O)NCc2ccc(OC)cc2)c1C`, “inactive”; under `CCc1ccc(CN(C)C(=O)CCc2nnc(-c3ccc(-c4ccccc4)cc3)o2)nc1`, “inactive”.
Take `CN(C)c1ccc(C=NCCc2ccc(S(N)(=O)=O)cc2)cc1`: the activity change, negative = inhibition entry is “inactive”.
With `COc1ccc(CN2CCC(c3nc4ccc(Cl)cc4[nH]3)CC2)cc1` the entry was “inactive”; with `Cc1ccccc1CSc1nnc(-c2ccccc2)c(=O)[nH]1`, “inactive”.
With `CCC(=O)OCCNc1nc(-c2ccccc2)nc2ccccc12` the entry was “inactive”.
With `NNC(=O)c1cnn(-c2ccccc2)c1C(F)(F)F` the entry was “inactive”; with `Cc1ccc(CN(Cc2cccnc2)C(=S)Nc2cccc(Cl)c2C)cc1`, “inactive”.
Turning to `CCOc1cc2c(Cl)ncnc2c(OCC)c1OCC`, the activity change, negative = inhibition result is “inactive”.
With `CC12C(=O)N(c3ccccc3)C(=O)C1C(c1ccccc1)N1CCCN12` (stereo not drawn) the figure was -7.1% [at 15.4 µM]; with `CSc1nc(C)nc(C2CC2)c1C#N`, “inactive”; with `COc1ccc(C)cc1NC(=O)CSc1nnc(CC(=O)Nc2ccccc2F)n1C`, “inactive”.
Under `C=CCc1ccc(OCC(O)CN2CCN(Cc3ccccc3)CC2)c(OC)c1` (stereo not drawn) stands “inactive”; under `O=C(c1ccc(-c2ccccc2)cc1)C1CCCN(C(=O)c2cncs2)C1` (stereo not drawn), “inactive”; under `Cc1c(CCC(=O)O)c(=O)oc2cc3occ(-c4ccccc4)c3cc12`, 4.78% [at 15.4 µM].
With `Cc1n[nH]c(=O)n1-c1ccc(C(C)C)cc1` the entry was “inactive”.
Take `O=C(COC(=O)c1ccncc1)c1ccccc1`: the activity change, negative = inhibition result is “inactive”.
With `O=C(Nc1ccc(S(=O)(=O)Nc2nccs2)cc1)c1cc(=O)[nH]c2ccccc12` the figure was -5.51% [at 15.4 µM]; with `COC(=O)c1ccc(CN2CCN(CCCc3ccccc3)C(CCO)C2)cc1` (stereo not drawn), “inactive”.
Under `Cc1cc(CO)nn1-c1ccc([N+](=O)[O-])cc1` stands “inactive”; under `Cc1ccc2cc(CN(c3ccc(C)c(C)c3)S(C)(=O)=O)c(=O)[nH]c2c1`, “inactive”; under `O=C(Cc1ccccc1)N1CCN(S(=O)(=O)c2ccc([N+](=O)[O-])cc2)CC1`, “inactive”.
Under `CC(=O)c1c(-c2ccccc2)c2ccccc2[nH]c1=O` stands “inactive”; under `c1ccc(-c2cc(N3CCCCC3)c3ccccc3n2)cc1`, “inactive”; under `FC(F)(F)c1ccnc(Oc2ccc(C3=NCCS3)cc2)c1`, “inactive”.
On to `O=C(O)CC1=C(Nc2ccccc2)C(=O)N(c2ccccc2)C1c1ccc(Cl)cc1` (stereo not drawn), for which the activity change, negative = inhibition entry was “inactive”.
Under `CC1CCCN(CC(O)COc2ccc3c(c2)OCO3)C1` (stereo not drawn) stands “inactive”; under `COc1ccc(/C=C/CN2CCN(Cc3ccc(C)cc3)C(CCO)C2)cc1` (stereo not drawn), “inactive”; under `COc1cc(C)c(Cl)cc1S(=O)(=O)n1ccnc1`, “inactive”.
Under `CCOC(=O)C1(CC2CCCCO2)CCN(Cc2nc(-c3cccs3)oc2C)CC1` (stereo not drawn) stands “inactive”.
With `O=C(c1ccc(OC2CCN(Cc3ccccn3)CC2)cc1)N1CCCCCC1` the entry was “inactive”; with `c1ccc(Cc2cc[n+](Cc3ccccc3)cc2)cc1`, “inactive”.
`Cc1nc(N)[nH]c(=O)c1Oc1cccc(C(F)(F)F)c1`: the activity change, negative = inhibition result is “inactive”.
With `CC(C)Oc1ccc(CCc2nnc(SCC(=O)O)n2-c2ccccc2)cc1` the entry was “inactive”.
Under `O=C(NC1C2CC3CC(C2)CC1C3)c1ccc(N2CCNCC2)c([N+](=O)[O-])c1` (stereo not drawn) stands -3.61% [at 15.4 µM]; under `CCN(CC)P(=O)(Nc1ccc(SC(F)F)cc1)c1ccc(N(C)C)cc1NC(=O)c1ccco1` (stereo not drawn), “inactive”.
Under `C=C(C)COc1ccc(-c2nc(N)ncc2-c2ccccc2OC)c(O)c1` stands “inactive”; under `CCN(CCn1cccn1)Cc1nc(-c2ccc(C(=O)OC)cc2)no1`, “inactive”.
Turning to `O=C1Oc2ccccc2C(=O)/C1=C/c1ccccc1O`, the activity change, negative = inhibition entry is “inactive”.
For `Cc1ccc(S(=O)(=O)N2CCOCC2)cc1C(=O)OC1CCCCC1=O` (stereo not drawn), the activity change, negative = inhibition result is “inactive”.
Regarding `N#CC1=C(N)Oc2c(ccc3cccnc23)C1c1ccncc1` (stereo not drawn), the activity change, negative = inhibition was -8.01% [at 15.4 µM].
Under `COC(=O)c1sccc1NN1C(=O)c2ccccc2C1=O` stands “inactive”; under `CCc1ccc(-n2c(SCc3cc(=O)n4cc(Br)ccc4n3)nc3[nH]ncc3c2=O)cc1`, “inactive”; under `O=C(c1ccc(F)cc1)n1c(=S)nc2ccccn21`, “inactive”.
With `COc1ccc(CN2CCCC(C(=O)c3ccc(Cl)cc3)C2)cc1Cn1cncn1` (stereo not drawn) the entry was “inactive”; with `CS(=O)(=O)c1ccc2nnn(OCC(=O)Nc3cccc(C#N)c3)c2c1`, “inactive”; with `CCOC(=O)c1ccc(NNC(C)=O)c([N+](=O)[O-])c1`, “inactive”.
